Targets with a hit are over-represented here; the source holds about 8,800 in all. About 0.5% of all pairs of compound and target were hits.
compound: O=C(O)c1ccc2c(c1)nc(Nc1cccc(Cl)c1)c1ccncc12 [silmitasertib]; assay: log2 fold change, soluble protein after heating vs DMSO (PISA); higher = thermal stabilisation; K562 lysate, 10 uM; active = over 0.2 and 3.5 SD of the protein, either way, in both replicates (recomputed)
Outline: (§1)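 A 30 min treatment with 10 μM compound was applied to crude K562 extract at 1 mg/mL protein in PBS pH 7.4 with 1 mM MgCl2. Heating for 3 min spanned 48°C-58°C, after which aliquots were pooled, adjusted to 0.5% NP-40 at 4°C and spun at 21,000xg for 90 min. TMTpro 16plex LC-MS/MS of the supernatant, with channel sums equalised, gave values recorded as log-two fold change in thermal stability against solvent controls, from duplicates.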

Sequence of UniProt P35611 (P35611 whole entry, looked up): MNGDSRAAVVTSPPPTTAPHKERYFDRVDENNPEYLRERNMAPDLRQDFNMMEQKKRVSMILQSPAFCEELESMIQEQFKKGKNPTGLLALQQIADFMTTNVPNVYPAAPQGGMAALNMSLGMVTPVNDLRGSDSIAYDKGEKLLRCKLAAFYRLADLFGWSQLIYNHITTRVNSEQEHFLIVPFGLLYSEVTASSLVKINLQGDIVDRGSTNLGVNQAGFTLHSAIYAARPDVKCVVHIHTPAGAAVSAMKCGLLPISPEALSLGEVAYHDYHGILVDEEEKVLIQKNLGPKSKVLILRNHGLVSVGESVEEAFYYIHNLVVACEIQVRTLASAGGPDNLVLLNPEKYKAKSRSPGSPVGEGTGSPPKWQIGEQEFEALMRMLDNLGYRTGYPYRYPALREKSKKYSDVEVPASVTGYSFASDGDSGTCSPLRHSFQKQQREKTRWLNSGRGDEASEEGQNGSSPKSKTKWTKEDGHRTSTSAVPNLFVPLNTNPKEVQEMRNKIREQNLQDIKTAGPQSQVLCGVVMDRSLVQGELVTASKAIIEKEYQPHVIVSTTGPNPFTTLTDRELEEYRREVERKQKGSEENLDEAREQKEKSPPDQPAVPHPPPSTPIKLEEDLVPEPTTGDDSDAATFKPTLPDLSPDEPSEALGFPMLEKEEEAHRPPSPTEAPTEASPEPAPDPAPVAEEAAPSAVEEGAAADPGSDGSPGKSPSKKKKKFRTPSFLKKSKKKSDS
Sequence of UniProt Q2VPB7 (Q2VPB7 whole entry, looked up): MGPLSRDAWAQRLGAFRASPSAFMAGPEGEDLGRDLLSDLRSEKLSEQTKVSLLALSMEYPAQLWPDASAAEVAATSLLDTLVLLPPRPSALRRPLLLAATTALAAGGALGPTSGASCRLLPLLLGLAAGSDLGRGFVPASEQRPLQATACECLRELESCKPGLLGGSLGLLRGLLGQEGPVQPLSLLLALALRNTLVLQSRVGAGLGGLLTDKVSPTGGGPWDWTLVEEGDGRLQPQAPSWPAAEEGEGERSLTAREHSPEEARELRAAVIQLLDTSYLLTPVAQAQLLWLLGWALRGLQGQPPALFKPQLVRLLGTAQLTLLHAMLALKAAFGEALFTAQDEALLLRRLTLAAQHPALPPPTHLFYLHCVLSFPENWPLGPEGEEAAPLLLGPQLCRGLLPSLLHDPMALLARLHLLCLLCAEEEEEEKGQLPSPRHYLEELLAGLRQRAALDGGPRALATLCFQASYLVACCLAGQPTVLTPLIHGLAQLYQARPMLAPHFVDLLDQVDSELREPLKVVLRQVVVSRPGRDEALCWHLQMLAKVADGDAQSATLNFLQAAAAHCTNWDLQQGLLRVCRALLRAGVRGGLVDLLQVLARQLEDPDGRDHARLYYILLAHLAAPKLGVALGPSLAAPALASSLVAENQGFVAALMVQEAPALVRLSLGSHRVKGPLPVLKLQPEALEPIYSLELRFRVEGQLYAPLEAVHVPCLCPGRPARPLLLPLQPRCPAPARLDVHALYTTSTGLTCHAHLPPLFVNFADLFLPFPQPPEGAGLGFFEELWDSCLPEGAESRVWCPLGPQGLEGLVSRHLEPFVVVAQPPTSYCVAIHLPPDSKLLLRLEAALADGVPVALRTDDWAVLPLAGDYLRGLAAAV
Sequence of UniProt Q9ULX6 (Q9ULX6 whole entry, looked up): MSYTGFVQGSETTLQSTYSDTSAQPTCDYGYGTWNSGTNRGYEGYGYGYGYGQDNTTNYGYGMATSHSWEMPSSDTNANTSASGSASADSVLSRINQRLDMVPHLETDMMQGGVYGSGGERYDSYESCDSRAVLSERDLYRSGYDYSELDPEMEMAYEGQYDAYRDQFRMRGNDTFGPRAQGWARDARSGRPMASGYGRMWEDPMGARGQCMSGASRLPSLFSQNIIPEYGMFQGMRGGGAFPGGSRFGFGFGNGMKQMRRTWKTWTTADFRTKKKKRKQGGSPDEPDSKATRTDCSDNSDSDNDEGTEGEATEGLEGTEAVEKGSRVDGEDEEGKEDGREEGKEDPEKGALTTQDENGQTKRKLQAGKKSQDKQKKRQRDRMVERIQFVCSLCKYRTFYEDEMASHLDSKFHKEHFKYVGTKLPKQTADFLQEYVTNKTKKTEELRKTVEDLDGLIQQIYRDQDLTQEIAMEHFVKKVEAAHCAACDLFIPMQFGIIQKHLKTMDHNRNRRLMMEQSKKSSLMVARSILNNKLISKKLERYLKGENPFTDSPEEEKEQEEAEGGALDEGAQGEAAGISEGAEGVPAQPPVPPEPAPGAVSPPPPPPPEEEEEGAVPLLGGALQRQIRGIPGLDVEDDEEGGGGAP
Sequence of UniProt Q9NXU5 (Q9NXU5 whole entry, looked up): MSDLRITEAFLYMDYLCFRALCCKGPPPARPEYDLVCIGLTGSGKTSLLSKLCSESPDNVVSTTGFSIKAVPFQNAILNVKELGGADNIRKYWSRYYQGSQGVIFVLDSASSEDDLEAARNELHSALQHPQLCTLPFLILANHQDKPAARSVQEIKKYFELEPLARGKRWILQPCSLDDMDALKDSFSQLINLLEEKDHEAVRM
Sequence of UniProt Q5VST6 (Q5VST6 whole entry, looked up): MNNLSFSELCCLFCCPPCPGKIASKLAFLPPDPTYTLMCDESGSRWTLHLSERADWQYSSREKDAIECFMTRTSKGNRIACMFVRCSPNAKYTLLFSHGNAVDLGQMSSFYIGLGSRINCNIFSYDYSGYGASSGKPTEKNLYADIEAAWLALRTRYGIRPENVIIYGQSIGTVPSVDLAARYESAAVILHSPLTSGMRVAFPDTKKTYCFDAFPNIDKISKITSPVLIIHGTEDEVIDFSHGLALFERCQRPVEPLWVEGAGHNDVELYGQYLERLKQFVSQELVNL
Sequence of UniProt Q9BRQ8 (Q9BRQ8 whole entry, looked up): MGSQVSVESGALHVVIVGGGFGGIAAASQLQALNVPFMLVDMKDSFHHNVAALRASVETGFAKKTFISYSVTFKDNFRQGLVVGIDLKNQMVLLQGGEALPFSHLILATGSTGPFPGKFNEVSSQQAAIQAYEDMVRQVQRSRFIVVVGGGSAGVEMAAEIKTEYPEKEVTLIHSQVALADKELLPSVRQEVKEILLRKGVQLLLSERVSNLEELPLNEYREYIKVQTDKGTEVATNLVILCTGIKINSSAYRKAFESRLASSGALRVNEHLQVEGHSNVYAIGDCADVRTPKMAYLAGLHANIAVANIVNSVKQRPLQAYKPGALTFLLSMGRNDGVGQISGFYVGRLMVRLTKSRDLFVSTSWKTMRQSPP
Sequence of UniProt Q15067 (Q15067 whole entry, looked up): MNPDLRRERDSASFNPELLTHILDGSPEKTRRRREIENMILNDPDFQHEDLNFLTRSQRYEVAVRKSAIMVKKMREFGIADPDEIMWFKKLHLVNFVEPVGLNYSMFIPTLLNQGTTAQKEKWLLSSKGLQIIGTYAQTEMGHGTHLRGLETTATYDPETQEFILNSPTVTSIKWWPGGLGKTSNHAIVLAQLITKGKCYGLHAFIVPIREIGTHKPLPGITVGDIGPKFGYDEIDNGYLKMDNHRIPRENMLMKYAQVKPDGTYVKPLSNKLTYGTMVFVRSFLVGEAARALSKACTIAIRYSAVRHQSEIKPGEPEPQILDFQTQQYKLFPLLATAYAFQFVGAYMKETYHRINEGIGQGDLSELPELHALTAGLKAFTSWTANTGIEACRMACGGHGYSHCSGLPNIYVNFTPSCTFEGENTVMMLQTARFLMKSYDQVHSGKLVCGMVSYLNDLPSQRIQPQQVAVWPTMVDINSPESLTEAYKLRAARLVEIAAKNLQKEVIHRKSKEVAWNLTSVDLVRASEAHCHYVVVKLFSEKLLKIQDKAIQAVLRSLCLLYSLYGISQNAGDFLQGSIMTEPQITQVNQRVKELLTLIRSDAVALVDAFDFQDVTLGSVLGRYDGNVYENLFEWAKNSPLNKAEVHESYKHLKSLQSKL
Sequence of UniProt Q96GS6 (Q96GS6 whole entry, looked up): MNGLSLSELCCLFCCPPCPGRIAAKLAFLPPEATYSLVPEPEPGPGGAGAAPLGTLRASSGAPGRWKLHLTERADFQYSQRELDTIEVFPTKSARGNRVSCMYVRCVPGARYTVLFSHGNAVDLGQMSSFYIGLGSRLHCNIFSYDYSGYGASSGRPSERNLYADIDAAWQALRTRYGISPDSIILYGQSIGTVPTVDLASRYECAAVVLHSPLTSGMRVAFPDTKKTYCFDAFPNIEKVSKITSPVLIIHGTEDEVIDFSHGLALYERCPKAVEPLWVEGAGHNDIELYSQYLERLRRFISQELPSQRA
Sequence of UniProt P00352 (P00352 whole entry, looked up): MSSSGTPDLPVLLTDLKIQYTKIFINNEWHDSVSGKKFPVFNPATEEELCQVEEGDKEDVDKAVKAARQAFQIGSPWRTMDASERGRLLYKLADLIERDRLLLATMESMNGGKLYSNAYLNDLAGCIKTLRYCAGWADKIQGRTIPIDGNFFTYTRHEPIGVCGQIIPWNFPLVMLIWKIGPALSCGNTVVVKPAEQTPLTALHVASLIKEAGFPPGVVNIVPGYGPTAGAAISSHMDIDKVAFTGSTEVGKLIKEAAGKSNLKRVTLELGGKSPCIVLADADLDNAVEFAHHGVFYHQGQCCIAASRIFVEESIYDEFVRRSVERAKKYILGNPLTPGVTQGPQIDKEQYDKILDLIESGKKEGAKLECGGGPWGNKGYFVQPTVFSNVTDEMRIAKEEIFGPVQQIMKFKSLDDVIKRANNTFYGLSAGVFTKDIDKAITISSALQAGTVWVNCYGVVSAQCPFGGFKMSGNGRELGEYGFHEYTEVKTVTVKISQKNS
Sequence of UniProt Q9BT30 (Q9BT30 whole entry, looked up): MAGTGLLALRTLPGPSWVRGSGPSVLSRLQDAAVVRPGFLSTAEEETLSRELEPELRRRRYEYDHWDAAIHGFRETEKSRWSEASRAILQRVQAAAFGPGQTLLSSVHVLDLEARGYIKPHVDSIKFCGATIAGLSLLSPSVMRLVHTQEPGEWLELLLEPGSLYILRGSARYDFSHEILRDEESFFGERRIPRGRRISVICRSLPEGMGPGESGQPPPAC
Sequence of UniProt Q9BQI0 (Q9BQI0 whole entry, looked up): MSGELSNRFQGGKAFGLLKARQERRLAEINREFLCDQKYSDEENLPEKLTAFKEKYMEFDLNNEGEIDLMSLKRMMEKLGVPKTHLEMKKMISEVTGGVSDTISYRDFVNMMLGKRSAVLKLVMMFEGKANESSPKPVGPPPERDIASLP

log2 fold change, inactive:
ALKBH1 (UniProt Q13686) 0.135
ARL15 (UniProt Q9NXU5) 0.016
ACACB (UniProt O00763) 0.03
ADD1 isoform 4 (UniProt P35611) -0.148
APOBEC3C (UniProt Q9NRW3) 0.043
ADD1 isoform 3 (UniProt P35611) -0.012
ALDH1A1 (UniProt P00352) -0.011
ABRACL (UniProt Q9P1F3) 0.111
ANXA2 (UniProt H0YL33) 0.16
AIF1L (UniProt Q9BQI0) 0.083
APOB (UniProt P04114) 0.007
ALKBH7 (UniProt Q9BT30) -0.031
AIFM2 (UniProt Q9BRQ8) -0.015
ABHD17B (UniProt Q5VST6) -0.021
ACOX1 isoform 2 (UniProt Q15067) 0.009
ADAR isoform 4 (UniProt P55265) 0.019
AP5B1 (UniProt Q2VPB7) 0.044
ANKRD30B (UniProt Q9BXX2) 0.047
AGO4 (UniProt Q9HCK5) -0.018
ALDH3A1 (UniProt P30838) -0.113
ABHD17A isoform 2 (UniProt Q96GS6) -0.059
ARMCX5 (UniProt Q6P1M9) 0.013
AKAP8L (UniProt Q9ULX6) -0.001
ANKRD44 isoform 2 (UniProt Q8N8A2) 0.005
ABI1 isoform 9 (UniProt Q8IZP0) -0.025

compound: O=C1NC(=O)C(c2cnc3ccccn23)=C1c1cn2c3c(cc(F)cc13)CN(C(=O)N1CCCCC1)CC2; assay: as above
Outline: as §1

log2 fold change, inactive:
ARL15 (UniProt Q9NXU5) -0.029
ABHD13 (UniProt Q7L211) 0.027
ALDH18A1 isoform 2 (UniProt P54886) 0.204
ACACB (UniProt O00763) -0.009
ACLY isoform 2 (UniProt P53396) -0.061
APOBEC3C (UniProt Q9NRW3) -0.066
ADD1 isoform 3 (UniProt P35611) -0.022
ALDH1A1 (UniProt P00352) -0.018
ABRACL (UniProt Q9P1F3) 0.088
ANXA2 (UniProt H0YL33) 0.042
AIF1L (UniProt Q9BQI0) 0.022
ANKRD30A (UniProt Q9BXX3) -0.011
APOB (UniProt P04114) -0.012
ALKBH7 (UniProt Q9BT30) 0.079
AMDHD2 (UniProt Q9Y303) 0.042
AIFM2 (UniProt Q9BRQ8) 0.188
ABHD17B (UniProt Q5VST6) 0.032
ACOX1 isoform 2 (UniProt Q15067) 0.04
ADAR isoform 4 (UniProt P55265) -0.031
AP5B1 (UniProt Q2VPB7) -0.094
AGO4 (UniProt Q9HCK5) -0.006
ALDH3A1 (UniProt P30838) 0.023
ABHD17A isoform 2 (UniProt Q96GS6) -0.025
AKAP8L (UniProt Q9ULX6) -0.078
AIMP2 isoform 2 (UniProt Q13155) -0.07
ABI1 isoform 9 (UniProt Q8IZP0) 0.03

Reference: the supplement of paper PMC10849652
